Mot1-301 SUMO: SUMOylation pathway inhibition by Mot1-301 growth rescue. 1% of 320,000 active. AID 2716. S. cerevisiae Mot1-301 growth rescue, ATP luminescence, 38.5C; percent above DMSO median, 100 means doubled. growth rescue, % at 18.8 µM;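 active means every valid replicate shows activation above 250% relative to neutral control wells; inactive means the rest, any valid replicate at or below 250%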;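 further: OY570 slx delta 5 strain wells were the positive control but not used for scaling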
AI-2 QS modul: modulators of Vibrio harveyi AI-2 quorum sensing system | 0.4% of 300,000 active | activity change, % at 7.5 µM | Vibrio harveyi JMH597 AI-2 luminescence/OD600 ratio, 9 h; hits give low values; strain lacks LuxN and CqsS sensors; 0 = neutral-control median; in the data active means activity change below about -75%, passing the limit was not always enough;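 further: luminescence divided by OD600 gain over 9 h not by final OD600 alone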
ATG4B inh: blocks human ATG4B protease cleavage of LC3 substrate; 0.51% of 340,000 active; Q9Y4P1; inhibition, % at 8.33 µM; AID 504462; ATG4B cleavage of LC3-PLA2, NBD-HPC fluorescence, 1 h; in the data active means inhibition above about 40%
Target sequence (Q9Y4P1 whole entry, looked up): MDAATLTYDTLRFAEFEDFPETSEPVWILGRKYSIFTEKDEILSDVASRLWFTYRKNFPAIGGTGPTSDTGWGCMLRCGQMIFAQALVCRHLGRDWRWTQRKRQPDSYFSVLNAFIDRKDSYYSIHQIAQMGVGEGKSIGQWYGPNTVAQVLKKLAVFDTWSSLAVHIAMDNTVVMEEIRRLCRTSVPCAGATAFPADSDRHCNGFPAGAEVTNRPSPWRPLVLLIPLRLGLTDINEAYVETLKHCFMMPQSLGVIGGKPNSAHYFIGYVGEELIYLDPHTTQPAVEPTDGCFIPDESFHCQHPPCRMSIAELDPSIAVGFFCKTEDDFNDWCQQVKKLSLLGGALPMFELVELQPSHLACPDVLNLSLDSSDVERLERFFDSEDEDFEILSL
Efflux pump mplx: inhibitors of Candida antifungal efflux pumps expressed in yeast. S. cerevisiae Candida pump triplex, Nile Red efflux. inhibition, % at 10 µM. 0.44% of 330,000 active;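 active means plate passing quality check with inhibition over a set limit, or well fluorescence over plate mean plus 4 SD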;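 further: Nile Red retained in pooled yeast measured as flow cytometry median fluorescence; 0% = buffer negative control and 100% = Enniatin B positive control; higher means more Nile Red kept so more efflux inhibition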
V-ATPase pH: alters yeast V-ATPase proton transport; AID 504577; response, % at 10 µM; 0.37% of 350,000 active; S. cerevisiae, pHLuorin cytosolic pH fluorescence; in the data active means response mostly above about 7.3%, no sharp cut-off; inactive means mostly below about 5.4%; further: actives read high
Yeast cmpd fluor: compound fluorescence in yeast efflux pump counter-screen. S. cerevisiae AD/pABC3, flow cytometry. shares compounds with Efflux pump mplx. AID 588517. fluorescence ratio to DMSO, % at 10 µM. 4% of 1,700 active;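 active means fluorescence ratio to DMSO above its plate's cutoff, the plate mean ratio plus 5 SD, cut at about 210% in these data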;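 further: unstained yeast with no Nile Red so the signal is compound autofluorescence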
CaMdr1 efflux inh: inhibitors of Candida albicans Mdr1 efflux pump; S. cerevisiae AD/CaMDR1, Nile Red efflux, flow cytometry; inhibition, % at 10 µM; 1% of 1,700 active; shares compounds with Efflux pump mplx; in the data active means inhibition above about 26%;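 further: 0% = DMSO vehicle and 100% = reference inhibitor; higher means more Nile Red retained so more efflux inhibition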
Cdr2 pump inh: blocks the Candida albicans Cdr2 efflux pump in yeast | shares compounds with Efflux pump mplx | S. cerevisiae AD/CaCDR2, Nile Red retention, flow cytometry | Nile Red retention ratio vs DMSO, % at 10 µM | 4% of 1,700 active | AID 588520; in the data active means Nile Red retention ratio vs DMSO above about 190%;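 further: higher ratio means more blocking of Cdr2 efflux of the dye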
CaCdr1 efflux inh: Candida Cdr1 efflux pump inhibition; shares compounds with Efflux pump mplx; S. cerevisiae AD/CaCDR1, Nile Red efflux, flow cytometry; inhibition, % at 10 µM; 1% of 1,700 active;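 active means inhibition above the screen-wide mean plus twice its standard deviation, cut at about 32% in these data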
Numbers without * were called inactive; i = inactive; . = not tested or not shown; + = active, no number. An excerpt weighted towards active compounds, which were near 2.5% of everything screened.

SMILES	Mot1-301 SUMO	AI-2 QS modul	ATG4B inh	Efflux pump mplx	V-ATPase pH	Yeast cmpd fluor	CaMdr1 efflux inh	Cdr2 pump inh	CaCdr1 efflux inh
O=C(CCCOc1ccccc1)Nc1ccccc1C(F)(F)F	-4	6	8	10*	0	100	0	105	0
Cc1cccc(N=Nc2c(O)[nH]c3ccc(Br)cc23)c1	-10	22	2	0	2	.	.	.	.
O=C(c1cccs1)N1C[C@@H](n2cc(-c3ccc(F)cc3)nn2)[C@H](O)C[C@@H]1c1ccccc1	.	.	.	.	3	.	.	.	.
O=c1c2ccccc2[nH]c(=S)n1CCN1CCc2ccccc2C1	6	18	11	0.8*	0	99	0	107	0
COCc1[nH]nc2c1C(c1ccc(OC)cc1)C(C#N)=C(N)O2 (configuration not stated)	-3	17	-10	0	-6	.	.	.	.
CSc1cccc(NS(=O)(=O)c2cn(C)cn2)c1	18	13	1	1.3*	-2	99	0	80	0
Cc1ccc(NC(=O)COc2ccccc2C#N)cc1S(=O)(=O)N1CCCCCC1	.	.	10	0	0	.	.	.	.
Cc1ccc2c(c1)N(C)/C(=C/c1cccc[n+]1C)S2	18	9	2	1.2*	-1	167	1	97	1
N#Cc1cnc2nc(SCc3ccccc3)nn2c1	-4	3	-1	0	-2	.	.	.	.
COc1ccc(C2N=C(Nc3ccc(C)cc3)Nc3nc(C)cc(=O)n32)cc1 (configuration not stated)	13	22	-14	0.4*	-4	99	0	97	0
COC(=O)C(Cc1ccccc1)NC(=O)CCNC(=O)c1ccco1 (configuration not stated)	5	15	5	0.8*	1	91	0	85	0
O=C(Oc1ccc2c(=O)c(Oc3ccc4ccccc4c3)coc2c1)c1cncc(Br)c1	-1	-83*	-5	1.2*	3	103	0	112	0
Brc1ccc(-c2csc(NC3=NCCCCC3)n2)cc1	172	21	1	7.6*	4	113	1	107	0
O=C(CSc1nnc(Cc2cccs2)n1Cc1ccco1)Nc1ccc(Cl)cc1Cl	3	21	-1	0	0	101	0	100	0
O=C(Nc1c(-c2ccccc2)nc2ccccn12)c1cccc(F)c1	146	8	-6	0	-3	.	.	.	.
COc1cc(OC)cc(C(=O)N/N=C/c2ccc(OC)c(COc3ccc4ccccc4c3)c2)c1	7	15	-18	0.6*	-3	106	0	112	0
COc1ccc(S(=O)(=O)Nc2ccc3c(c2)C(=O)N([C@H](C)CO)C[C@H](C)[C@@H](CN(C)S(C)(=O)=O)O3)cc1	0	.	-3	0	0	.	.	.	.
Cc1ccc2nc(-c3ccc(NC(=O)CCS(=O)(=O)c4ccccc4)cc3)sc2c1	-12	29	-2	0.5*	0	112	0	114	0
COc1ccccc1CNS(=O)(=O)c1ccc2c(c1)CC(C)N2C(=O)C1CCC1 (configuration not stated)	-4	0	1	0	-4	113	0	129	0
CN(C(=O)c1ccc(NC(=O)Cc2cccc(NC(=O)C3CCCN(C(=O)C4CCC4)C3)c2)cc1)C1CCCC1 (configuration not stated)	7	.	5	0	-2	.	.	.	.
COc1ccc(-n2ncc3c2CC(C)(C)CC3NC(=O)c2cnc(C)cn2)cc1 (configuration not stated)	5	8	3	0	1	105	0	96	0
CC1CCN(S(=O)(=O)c2ccc3c(c2)CC(C)N3C(=O)C2CCC2)CC1 (configuration not stated)	2	16	-6	0	2	.	.	.	.
Cn1cccc1Cc1nnc(SCC(N)=O)n1CCc1ccccc1	34	35	18	0	2	.	.	.	.
COc1cccc(-c2sc3ccc(OC)cc3c2-c2ccc(OCCN3CCCC3)cc2)c1	.	.	-8	73*	3	95	0	+	0
O=C(CCS(=O)(=O)Cc1ccccc1F)NCCc1ccc(Cl)cc1	-17	7	-7	0	2	.	.	.	.
SMILES	Mot1-301 SUMO	AI-2 QS modul	ATG4B inh	Efflux pump mplx	V-ATPase pH	Yeast cmpd fluor	CaMdr1 efflux inh	Cdr2 pump inh	CaCdr1 efflux inh
Cc1ccc2nc(-c3ccccc3)cn2c1	-48	1	-2	0	.	.	.	.	.
O=C(c1cc2nc(-c3cccs3)cc(C(F)(F)F)n2n1)N1CCCc2ccccc21	73	27	19	0.7*	-7	90	0	83	0
Cc1cc(C)nc(SCc2nnc(SCC(=O)Nc3ccc(C)c(C)c3)n2Cc2ccco2)n1	3	40	-25	1.0*	-5	219	1	100	9
CN(Cc1ccccc1)C(=O)COC(=O)CNS(=O)(=O)c1ccc2ccccc2c1	235	-4	-8	75*	3	97	0	101	0
CN1CCN(CCn2c(=S)[nH]c3ccccc3c2=O)CC1	-7	15	-6	0	2	.	.	.	.
O=C(NCc1ccccc1)c1cccc(NC(=O)C2CC2)c1	.	.	5	.	0	.	.	.	.
Cc1sc(NC(=O)c2ccccc2F)c(CN2CCCCC2)c1C	-19	25	29	0	1	.	.	.	.
CCCOCCc1nnc(N)s1	5	21	-9	0	-1	.	.	.	.
O=C1/C(=C/c2ccccn2)SC(=S)N1Nc1ncc(C(F)(F)F)cc1Cl	.	.	5	.	-6	100	0	92	0
O=C(NCCCN1CCCC1=O)c1cccnc1	-15	13	-6	5.9*	-5	95	0	91	0
NC1=NC[C@@H](Cc2ccc(O)cc2)N1CCc1cc(C(F)(F)F)cc(C(F)(F)F)c1	220	16	1	0	1	.	.	.	.

Source: PubChem
